The source of these data is PubChem BioAssay.

The structures appear in SMILES notation. Unmarked numbers belong to inactive results. For some of these results: Potency and affinity values are given separately. Calls of active or inactive are those of the source. Unless noted, how the calls were made is not given here.

Experiment [1] in a line: antimalarial activity against Dd2 strain (AID 2302;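 active means growth inhibition above 50% at the single 2 µM test dose, taken to imply half-maximal potency below 2 µM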;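 further: 0% = DMSO untreated growth and 100% = chloroquine plus artemisinin killed control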). To be noted: P. falciparum Dd2 in RBCs, LDH growth readout, 72 h; at 2 µM; hits give high values.
Experiment [2] can be described thus: HepG2 cytotoxicity, primary screen, cytotoxicity control for P. falciparum antimalarial project, cell-based, ATP luminescence (AID 2303;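 active means inhibition above 50%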;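 further: 0% = DMSO wells and 100% = digitonin-killed cells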). Particulars: HepG2 viability, 24-48 h, at 10 µM, hits give high values.
Experiment [3] deals with L-lactate dehydrogenase (Plasmodium falciparum (isolate CDC / Honduras)) (UniProt Q27743). The experiment can be described thus: PfLDH activity inhibition – cell lysate, 3D7 strain, counter-screen for P. falciparum growth inhibition project (AID 2304).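 Further: 0% = vehicle and 100% = reference inhibitor.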 To be noted: P. falciparum 3D7 crude extract, LDH APAD/NBT absorbance; at 2 µM; hits give high values. A general note: Counterscreens check selectivity or assay interference.

Experiment [4] is described as follows: inhibition of 3D7 malaria parasite growth – strain 3D7 (AID 2306).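 Further: 0% = DMSO wells and 100% = chloroquine plus artemisinin control wells.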 Particulars: P. falciparum 3D7 erythrocytic growth, LDH absorbance, 72 h; at 2 µM; hits give high values.
Experiment [5] deals with Calcium-dependent protein kinase 1 (Plasmodium falciparum (isolate 3D7)) (UniProt P62344). The experiment can be described thus: PfCDPK1 kinase inhibitors, biochemical, TCAMS library (AID 1159585; cut-off not given, nearly all actives have IC50 up to about 0.98 µM;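 further: inhibitors leave more ATP so luminescence rises with inhibition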). To be noted: recombinant PfCDPK1, Kinase-Glo ATP depletion luminescence. A general note: In Kinase-Glo more light means more ATP remaining.
Experiment [6] deals with Plasmodium falciparum protein kinase 6 (PK6, PF3D7_1337100) (UniProt Q8IDW1). The experiment can be described thus: PfPK6 kinase inhibitors, biochemical, TCAMS library (AID 1159586). To be noted: recombinant PfPK6, Kinase-Glo ATP depletion luminescence.
For experiment [7], the target named is Protein kinase 7 (PK7), Plasmodium falciparum 3D7 (PF3D7_0213400) (UniProt Q7YTF7). The experiment can be described thus: inhibition of Plasmodium PK7 catalytic activity – biochemical, TCAMS antimalarial set, Kinase-Glo luminescence (AID 1159587). To be noted: recombinant PfPK7, Kinase-Glo ATP depletion luminescence.
In experiment [8] the target is Calcium-dependent protein kinase 4 (Plasmodium falciparum (isolate 3D7)) (UniProt Q8IBS5). The experiment can be described thus: PfCDPK4 kinase inhibitors, biochemical, TCAMS library (AID 1159588; cut-off not given, nearly all actives have IC50 up to about 0.91 µM). Particulars: recombinant PfCDPK4, Kinase-Glo ATP depletion luminescence.
Sequence of Calcium-dependent protein kinase 4 (Plasmodium falciparum (isolate 3D7)) (Q8IBS5 whole entry, looked up): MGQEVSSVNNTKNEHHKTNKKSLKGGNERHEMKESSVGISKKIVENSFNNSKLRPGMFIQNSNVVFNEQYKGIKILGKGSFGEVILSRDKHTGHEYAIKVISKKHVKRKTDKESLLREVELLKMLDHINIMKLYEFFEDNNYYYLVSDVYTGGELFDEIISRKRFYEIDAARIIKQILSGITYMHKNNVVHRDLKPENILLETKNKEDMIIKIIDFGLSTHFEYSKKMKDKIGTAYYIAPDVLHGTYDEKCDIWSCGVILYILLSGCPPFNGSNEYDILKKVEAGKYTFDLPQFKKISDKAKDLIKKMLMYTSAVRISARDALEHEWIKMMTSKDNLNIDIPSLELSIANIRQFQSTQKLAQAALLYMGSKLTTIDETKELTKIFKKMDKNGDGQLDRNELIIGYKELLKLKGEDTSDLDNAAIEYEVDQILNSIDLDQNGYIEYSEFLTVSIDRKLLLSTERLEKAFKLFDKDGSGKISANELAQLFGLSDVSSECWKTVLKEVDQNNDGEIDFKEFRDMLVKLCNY

Sequence of Protein kinase 7 (PK7), Plasmodium falciparum 3D7 (PF3D7_0213400) (Q7YTF7 1-343): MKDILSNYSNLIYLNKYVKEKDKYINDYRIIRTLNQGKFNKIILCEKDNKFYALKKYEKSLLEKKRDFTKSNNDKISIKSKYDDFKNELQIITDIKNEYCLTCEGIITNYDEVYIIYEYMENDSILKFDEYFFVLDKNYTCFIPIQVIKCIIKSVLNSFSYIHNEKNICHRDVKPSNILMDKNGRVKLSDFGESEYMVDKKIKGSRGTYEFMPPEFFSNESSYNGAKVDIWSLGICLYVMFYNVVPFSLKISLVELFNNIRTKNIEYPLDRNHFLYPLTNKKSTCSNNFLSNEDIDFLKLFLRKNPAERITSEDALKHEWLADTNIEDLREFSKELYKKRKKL
Sequence of Calcium-dependent protein kinase 1 (Plasmodium falciparum (isolate 3D7)) (P62344 whole entry, looked up): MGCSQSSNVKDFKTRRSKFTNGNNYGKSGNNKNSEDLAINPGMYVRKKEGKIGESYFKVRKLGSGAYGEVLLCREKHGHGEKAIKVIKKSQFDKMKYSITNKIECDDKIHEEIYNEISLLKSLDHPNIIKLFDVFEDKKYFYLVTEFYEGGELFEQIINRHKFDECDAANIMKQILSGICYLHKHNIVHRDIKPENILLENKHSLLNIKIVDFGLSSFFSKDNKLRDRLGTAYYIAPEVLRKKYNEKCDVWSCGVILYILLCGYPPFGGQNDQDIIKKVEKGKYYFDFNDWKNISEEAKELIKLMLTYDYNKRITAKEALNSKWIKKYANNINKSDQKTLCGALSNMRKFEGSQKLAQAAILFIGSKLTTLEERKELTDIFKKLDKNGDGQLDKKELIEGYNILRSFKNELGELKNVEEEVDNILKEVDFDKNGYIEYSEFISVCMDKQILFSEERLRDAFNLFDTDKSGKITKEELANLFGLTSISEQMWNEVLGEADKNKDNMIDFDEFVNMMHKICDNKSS
Sequence of Plasmodium falciparum protein kinase 6 (PK6, PF3D7_1337100) (Q8IDW1 1-305): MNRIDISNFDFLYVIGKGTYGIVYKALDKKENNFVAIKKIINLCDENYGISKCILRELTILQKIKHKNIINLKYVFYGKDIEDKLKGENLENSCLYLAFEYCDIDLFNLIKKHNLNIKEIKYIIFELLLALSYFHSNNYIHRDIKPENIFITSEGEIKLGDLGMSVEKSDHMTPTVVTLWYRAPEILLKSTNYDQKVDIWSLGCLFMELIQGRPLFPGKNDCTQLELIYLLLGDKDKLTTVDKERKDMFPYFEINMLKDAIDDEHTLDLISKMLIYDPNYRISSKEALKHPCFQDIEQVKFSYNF
Sequence of L-lactate dehydrogenase (Plasmodium falciparum (isolate CDC / Honduras)) (Q27743 whole entry, looked up): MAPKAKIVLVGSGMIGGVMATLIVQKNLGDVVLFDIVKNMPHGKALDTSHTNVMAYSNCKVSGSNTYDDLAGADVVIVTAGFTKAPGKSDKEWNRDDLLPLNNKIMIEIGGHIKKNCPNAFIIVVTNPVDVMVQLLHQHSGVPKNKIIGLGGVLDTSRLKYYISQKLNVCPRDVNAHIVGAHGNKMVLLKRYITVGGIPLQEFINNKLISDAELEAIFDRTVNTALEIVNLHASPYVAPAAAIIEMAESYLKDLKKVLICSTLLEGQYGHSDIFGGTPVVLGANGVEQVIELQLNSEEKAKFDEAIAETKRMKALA

Regarding `Cc1cc(N(C)C)nc(Nc2ccc(NC(=O)c3cccc(F)c3)cc2)n1`, the results for the growth inhibition in experiment [1] and in experiment [4] were 62% (active) and 100% (active), respectively. Further, the figures for the inhibition in experiment [2] and in experiment [3] were -8% and 4%, respectively. For the same molecule, the result in experiment [5], in experiment [6], in experiment [7] and in experiment [8] was inactive.
As for `CCC1CN2CCc3cc(OC)c(OC)cc3C2CC1CC1NCCc2cc(OC)c(OC)cc21` (stereo not given), the growth inhibition in experiment [1] is 98% (active); in experiment [4], 103% (active). Moreover, the inhibition (in general, the change of the read-out against control, counted positive when it falls) in experiment [2] was 42%; in experiment [3], -3%. Further, the result in experiment [5], in experiment [6], in experiment [7] and in experiment [8] was inactive.
Regarding `O=C(Nc1ccc(-c2ccc(-c3nc4ccccc4[nH]3)s2)cc1)Nc1ccc(Cl)c(Cl)c1`, the results for the growth inhibition in experiment [1] and in experiment [4] were 99% (active) and 102% (active), respectively. Moreover, the figures for the inhibition in experiment [2] and in experiment [3] were 89% (active) and 2%, respectively. The result in experiment [5], in experiment [6], in experiment [7] and in experiment [8] was inactive.
Take `COc1ccccc1CCC(C)(C)NC(=O)CC(CCc1ccccc1)Nc1ccc(C#N)c2ccccc12` (stereo not given): the figures for the growth inhibition in experiment [1] and in experiment [4] were 65% (active) and 94% (active), respectively. Also, the figures for the inhibition in experiment [2] and in experiment [3] were 6% and 0%, respectively. The result in experiment [5], in experiment [6], in experiment [7] and in experiment [8] was inactive.
For the molecule `CN(C)CCN1CCN(CCCN2c3ccccc3Sc3ccc(C(F)(F)F)cc32)CC1`, the growth inhibition is 61% (active) in experiment [1] and 99% (active) in experiment [4]. In addition, the figures for the inhibition in experiment [2] and in experiment [3] were 98% (active) and -2%, respectively. Further, the outcome in experiment [5], in experiment [6], in experiment [7] and in experiment [8] was inactive.
`CC(C)C(C(=O)Nc1ccc(S(=O)(=O)N(C)C)cc1)c1ccc(Cl)cc1` (stereo not given): the growth inhibition in experiment [1] was 98% (active); in experiment [4], 100% (active). Also, the inhibition in experiment [2] was 27%; in experiment [3] it was -2%. Besides, the outcome in experiment [5], in experiment [6], in experiment [7] and in experiment [8] was inactive.
`COc1cc(C)nc2ccc(NC(=O)COCC(=O)Nc3ccc4nc(C)cc(OC)c4c3)cc12`: the figures for the growth inhibition in experiment [1] and in experiment [4] were 41% and 100% (active), respectively. The results for the inhibition in experiment [2] and in experiment [3] were 67% (active) and 7%, respectively. The result in experiment [5], in experiment [6], in experiment [7] and in experiment [8] was inactive.
Turning to `CS(=O)(=O)NCCCNCc1cccc(-c2ccc(-c3nc4ccccc4[nH]3)s2)c1`, the results for the growth inhibition in experiment [1] and in experiment [4] were -1% and 90% (active), respectively. Moreover, the inhibition in experiment [2] was 24%; in experiment [3] it was 6%. In addition, the outcome in experiment [5], in experiment [6], in experiment [7] and in experiment [8] was inactive.
For the molecule `CCCC(CNCc1cccc(OC(F)(F)F)c1)CNc1cc(=O)c2ccccc2[nH]1` (stereo not given), the growth inhibition in experiment [1] is 95% (active); in experiment [4] it was 101% (active). Also, the figures for the inhibition in experiment [2] and in experiment [3] were -4% and -2%, respectively. Also, the outcome in experiment [5], in experiment [6], in experiment [7] and in experiment [8] was inactive.
Turning to `O=c1cc(NCCCNC2CCc3ccc(Cl)cc32)[nH]c2ccccc12` (stereo not given), the growth inhibition in experiment [1] is 39%; in experiment [4] it was 92% (active). Besides, the inhibition is -2% in experiment [2] and 3% in experiment [3]. The result in experiment [5], in experiment [6], in experiment [7] and in experiment [8] was inactive.
With `CO/C(=C\C=C\c1cc2cc(Cl)c(Cl)cc2[nH]1)C(=O)NC1CCN(CCCc2ccccc2)CC1`, the growth inhibition in experiment [1] was 75% (active); in experiment [4], 93% (active). Besides, the inhibition in experiment [2] was 59% (active); in experiment [3] it was 0%. The result in experiment [5], in experiment [6], in experiment [7] and in experiment [8] was inactive.
Turning to `CC(C)NCc1ccc(-c2ccc(CN3CCCC(c4ccccc4)C3)cc2)c(C(=O)NCC2CCCCC2)c1` (stereo not given), the figures for the growth inhibition in experiment [1] and in experiment [4] were 53% (active) and 97% (active), respectively. For the same molecule, the figures for the inhibition in experiment [2] and in experiment [3] were 79% (active) and -3%, respectively. Besides, the result in experiment [5], in experiment [6], in experiment [7] and in experiment [8] was inactive.
As to `COc1cc(NC(=O)/C=C/c2ccccc2OC(F)(F)F)cc(OCCN2CCCCC2)c1`, the growth inhibition in experiment [1] is 6%; in experiment [4] it was 96% (active). For the same molecule, the inhibition in experiment [2] was 25%; in experiment [3], 0%. In addition, the result in experiment [5], in experiment [6], in experiment [7] and in experiment [8] was inactive.
With `O=C(Nc1cccc(C(F)(F)F)c1)Nc1cc(F)c(F)cc1Cl`, the growth inhibition in experiment [1] is 98% (active); in experiment [4] it was 83% (active). The inhibition was -1% in experiment [2] and 5% in experiment [3]. Moreover, the result in experiment [5], in experiment [6], in experiment [7] and in experiment [8] was inactive.
As to `Cn1cc(C2CCN(CCCCNC(=O)c3sc(-c4ccc(C(F)(F)F)cc4)nc3CO)CC2)c2ccccc21`, the growth inhibition in experiment [1] is 15%; in experiment [4] it was 95% (active). The inhibition in experiment [2] is 46%; in experiment [3], -3%. In addition, the outcome in experiment [5], in experiment [6], in experiment [7] and in experiment [8] was inactive.
Consider `O=S(=O)(Nc1cccc(CCN2CCC(N3CCCCC3)CC2)c1)c1cccc(C(F)(F)F)c1`, for which the values for the growth inhibition in experiment [1] and in experiment [4] were 13% and 101% (active), respectively. For the same molecule, the figures for the inhibition in experiment [2] and in experiment [3] were 25% and -1%, respectively. The result in experiment [5], in experiment [6], in experiment [7] and in experiment [8] was inactive.
As for `Cc1ccc(C(=O)Nc2ccc(Nc3ccnc4cc(-c5ccncc5)ccc34)cc2O)cc1`, the figures for the growth inhibition in experiment [1] and in experiment [4] were 100% (active) and 97% (active), respectively. In addition, the figures for the inhibition in experiment [2] and in experiment [3] were 14% and 1%, respectively. Also, the result in experiment [5], in experiment [6], in experiment [7] and in experiment [8] was inactive.
Take `FC(F)(F)c1cccc(-c2cc(NCCCn3ccnc3)nc(-c3ccncc3)n2)c1`: the results for the growth inhibition in experiment [1] and in experiment [4] were 100% (active) and 101% (active), respectively. The inhibition in experiment [2] was 50% (active); in experiment [3] it was 5%. Further, the result in experiment [5], in experiment [6], in experiment [7] and in experiment [8] was inactive.
In the case of `CCOc1ccc2c(NN=Cc3cccc(F)c3)cc(C)nc2c1`, the growth inhibition in experiment [1] and in experiment [4] was 100% (active) in each case. The inhibition was 0% in experiment [2] and 7% in experiment [3]. In addition, the result in experiment [5], in experiment [6], in experiment [7] and in experiment [8] was inactive.
For the molecule `Cc1ccc(NC(=O)c2ccc(NCCCN3CC(C)CC(C)C3)c([N+](=O)[O-])c2)cc1F` (stereo not given), the growth inhibition is 85% (active) in experiment [1] and 101% (active) in experiment [4]. Further, the figures for the inhibition in experiment [2] and in experiment [3] were 18% and -8%, respectively. Moreover, the result in experiment [5], in experiment [6], in experiment [7] and in experiment [8] was inactive.
